According to PubChem BioAssay (EPA / NIEHS):
Some compounds were tested as several samples or in several runs, with calls that do not always agree. Active and inactive are the calls of the source. How the source made its calls: active means hit-call score of the fitted dose curve at least 0.9, where 1 is the maximum; inactive means score below 0.9.

Assay: ATG_TAL_CIS: Attagene CIS-FACTORIAL HepG2 Assay for human TAL Basal Promoter (AID 2282966)
Settings: HepG2 Attagene cis-factorial TAL promoter reporter; actives raise or lower the signal
Procedure: ATG_CIS is a cell-based, multiplexed-readout assay that uses HepG2, a human liver cell line, with measurements taken at 24 hours after chemical dosing in a 24-well plate.ATG_TAL_CIS is one of 52 assay component(s) measured or calculated from the ATG_CIS assay. It is designed to make measurements of mRNA induction, a form of inducible reporter, as detected with fluorescence intensity signals by Reverse transcription polymerase chain reaction (RT-PCR) and Capillary electrophoresis technology.Data from the assay component ATG_TAL_CIS was analyzed into 1 assay endpoint. This assay endpoint, ATG_TAL_CIS, was analyzed with bidirectional fitting relative to DMSO as the negative control and baseline of activity. Using a type of inducible reporter, measures of mRNA for gain or loss-of-signal activity can be used to understand the background control at the transcription factor-level as they relate to the gene . Furthermore, this assay endpoint can be referred to as a secondary readout, because this assay has produced multiple assay endpoints where this one serves a background control function. To generalize the intended target to other relatable targets, this assay endpoint is annotated to the background measurement intended target family, where the subfamily is internal marker.
Human liver HepG2 cells are transiently transfected with multiple reporter transcription units (MRTUs) in 6-well plates using FuGene 6 reagent (Roche; 3 ml FuGene/1 mg DNA). The MRTU constructs are regulated by a cis-regulating element (promoter). […] A major difference between the CIS and TRANS system is that in CIS activities of endogenous TFs are measured, whereas the TRANS assay evaluates changes in activities of exogenous, chimeric NR-Gal4 proteins. […] At the end of 24 hour incubation, total RNA was isolated using TriZol reagent (Invitrogen). The isolated RNA is then reverse-transcribed using oligo(dT) primer and Mo-MLV reverse transcriptase (Invitrogen) with DNAse I (Ambion) treatment for 30 min. The one-tenth of the produced cDNA was amplified by PCR using Taq DNA polymerase (Invitrogen) and two reporter sequence-specific primers. The PCR products were fluorescently labeled by primer extension with 6-arboxyfluorescein (6-FAM) 5'-labeled reporter sequence-specific primer (2 min at 95 C, 20 s at 68 C and 10 min at 72 C) and these products were digested with 5U of HpaI (New England Biolabs) for 2h at 37 C. The fragments were purified using Qiaquick PCR columns (Qiagen), analyzed on an ABI 3130xL genetic analyzer (Applied Biosystems) with peak positions identified by using a set of X-rhodamine (ROX)-labeled MapMarker1000 molecular weight standards (BioVentures). The raw capillary electrophoresis data was processed using Attagraph software (Attagene).
In the case of `O=C(CBr)c1ccc(O)cc1`, the outcome is reported as “inactive”.
With `N#CCC#N` the outcome was “inactive”.
In the case of `CCOC(=O)c1ccccc1S(=O)(=O)NC(=O)Nc1nc(Cl)cc(OC)n1`, the outcome is reported as “inactive”.
For `C=C(C)C(=O)OCC(CC)CCCC` (stereo not given), the outcome was “inactive”.
With `CNC(=O)O/N=C/C(C)(C)S(C)(=O)=O` the outcome was “inactive”.
With `CC(C)(C)c1ccc(CCOc2ncnc3ccccc23)cc1` the outcome was “inactive”.
In the case of `O=C(O)C1(c2ccc3c(c2)OC[C@H](Cc2ccc(-c4ccccc4)cc2)[C@H]3O)CCCC1`, the outcome is reported as “inactive”.
In the case of `CCOP(=O)(OCC)SCCSCC`, the outcome is reported as “inactive”.
In the case of `O=C(CCl)NCO`, the outcome is reported as “inactive”.
In the case of `O=[N+]([O-])c1ccc(Nc2ccccc2)cc1`, the outcome is reported as “inactive”.
For `Nc1ccc(N)cc1`, the outcome was “inactive”.
With `C#CCO` the outcome was “inactive”.
In the case of `CN(N=O)c1ccc([N+](=O)[O-])cc1`, the outcome is reported as “inactive”.
In the case of `O=[N+]([O-])c1ccccc1O`, the outcome is reported as “inactive”.
In the case of `CCOC(=O)CCN(SN(C)C(=O)Oc1cccc2c1OC(C)(C)C2)C(C)C`, the outcome is reported as “inactive”.
For `C=CCOC(F)(C(F)(F)F)C(F)(F)F`, the outcome was “inactive”.
For `O=c1oc2ccccc2c(O)c1C(CC(O)c1ccc(-c2ccc(Br)cc2)cc1)c1ccccc1` (stereo not given), the outcome was “inactive” and the AC50 was 41.7 µM (active).
With `Cc1cccc(N=Nc2ccc(N(C)C)cc2)c1` the outcome was “inactive”.
With `CC(C)O.CC(C)O.OCCN(CCO)CCO.OCCN(CCO)CCO.[Ti]` the outcome was “inactive”.
With `O=C(NC(=O)c1c(F)cccc1F)Nc1cc(Cl)c(F)c(Cl)c1F` the outcome was “inactive”.
With `CC(C)(COCC1CO1)COCC1CO1` (stereo not given) the outcome was “inactive”.
In the case of `CCOP(=S)(OCC)SCS(=O)(=O)C(C)(C)C`, the outcome is reported as “inactive”.
With `CCC(C)(C#N)N=NC(C)(C#N)CC` (stereo not given) the outcome was “inactive”.
With `CCOC(=O)OC1=C(c2cc(C)ccc2C)C(=O)NC12CCC(OC)CC2` (stereo not given) the outcome was “inactive”.
For `O=C(O)COc1ccc(Cl)cc1`, the outcome was “inactive”.
For `COc1ccccc1N`, the outcome was “inactive”.
In the case of `Cc1cc(C)cc(C)c1`, the outcome is reported as “inactive”.
For `CCNc1nc(NCC)nc(SC)n1`, the outcome was “inactive”.
In the case of `OC[P+](CO)(CO)CO`, the outcome is reported as “inactive”.
For `O=C(O)COc1cc(Cl)c(Cl)cc1Cl`, the outcome was “inactive”.
With `CCCCOC(C)=O` the outcome was “inactive”.
For `Cl[C@H]1OCCO[C@@H]1Cl`, the outcome was “inactive”.
For `CCOCn1c(-c2ccc(Cl)cc2)c(C#N)c(Br)c1C(F)(F)F`, the outcome was “inactive”.
For `O=CCCl`, the outcome was “inactive”.
With `N#Cc1ccc(Cl)cc1` the outcome was “inactive”.
For `CCOP(=S)(OCC)O/N=C(\C#N)c1ccccc1`, the outcome was “inactive”.
With `C[As+](C)(C)CC(=O)[O-]` the outcome was “inactive”.
For `COC(=O)Nc1cccc(OC(=O)Nc2cccc(C)c2)c1`, the outcome was “inactive”.
In the case of `O=C1C[C@@H]2OCC=C3CN4CC[C@]56c7ccccc7N1[C@H]5[C@H]2[C@H]3C[C@H]46`, the outcome is reported as “inactive”.
